Data on 92 compounds can be found in PubChem BioAssay AID1051 (The Scripps Research Institute Molecular Screening Center, 2008).

Structures are written as SMILES. In all, about 99,000 compounds went through this assay and about 340 (0.34%) were called active. No stated cut-off is given here; in the data, active means TR-FRET ratio above about 2300; inactive means the rest. Many of the other results were omitted from the sample, so actives are more common in it than they were.

This test can be described thus: signal artefacts in PPARgamma/SRC-1 readout – biochemical, TR-FRET emission ratio, artefact control for PPARgamma SRC-1 recruitment agonists, primary screen (AID 1051). Particulars: TR-FRET detection artefact counter-screen, at 8 µM, hits give high values. Background: In TR-FRET formats the signal depends on donor and acceptor labels being close together.
Consider `C/C(N)=C(/C#N)C(=O)COC(=O)c1cc(-c2ccccc2)nc2ccc(Br)cc12`, for which the TR-FRET ratio is 1910 (inactive). Turning to `COc1ccccc1-c1nnc(NC(=O)c2cccc(N3C(=O)CCC3=O)c2)o1`, the TR-FRET ratio is 1920 (inactive).

Consider `COc1ccc(/C=N/NC(=O)Cn2cc(C(F)(F)F)ccc2=O)cc1`, for which the TR-FRET ratio was 1880 (inactive). The result for `O=C(c1ccc(OC2CCN(Cc3ccccn3)CC2)cc1)N1CCCCCC1` reads 1590 (inactive); that for `CS(=O)(=O)N(CC(=O)NC1CCCC1)Cc1ccc(F)cc1`, 1700 (inactive); that for `Cc1ccc(C(=O)NCC(=O)O)cc1S(=O)(=O)N1CCCCC1`, 1790 (inactive). Under `O=C(COC(=O)c1cc(S(=O)(=O)N2CCCCC2)ccc1Cl)NCc1ccco1` stands 1930 (inactive); under `Cn1cnnc1SCc1nnc(-c2ccccc2Br)o1`, 1590 (inactive). Turning to `CCc1cccc(C)c1NC(=O)COC(=O)Cc1ccsc1`, the TR-FRET ratio was 1600 (inactive). Consider `Cn1c(=O)cc(SCC(=O)N2CCCC2)c2cc(Cl)ccc21`, for which the TR-FRET ratio is 3640 (active). For the compound `COc1cccc(-n2nc(C(=O)N3CCN(Cc4ccccc4)CC3)c3ccccc3c2=O)c1`, the TR-FRET ratio was 1300 (inactive). `CN(CCOc1ccc(Br)cc1)CC(=O)Nc1cccc(S(=O)(=O)NC2=NCCC2)c1`: the TR-FRET ratio is 1830 (inactive). As to `COC(=O)c1ccc(NC(=S)Nc2cccc(C)n2)cc1`, the TR-FRET ratio is 1830 (inactive). The result for `CSc1c(SCc2ccccc2)cnn(Cc2ccccc2)c1=O` reads 2320 (active); that for `Cc1nn(C)c(C(=O)NNC(=S)NC2CCCCC2)c1Cl`, 1630 (inactive).

For `O=C(COC(=O)c1cc(-c2cccs2)nn1-c1ccccc1)Nc1cc([N+](=O)[O-])ccc1Cl`, the TR-FRET ratio was 2060 (inactive).

Take `COc1ccc(NC(=O)COC(=O)c2ccncc2)c(OC)c1`: the TR-FRET ratio was 1980 (inactive). The result for `CCOCCCNC(=S)N1CCC(NC(=O)C2CCCCC2)CC1` reads 1730 (inactive); that for `O=C(Cc1cccs1)Nc1cccc(-c2nc3ccccc3[nH]2)c1`, 1820 (inactive). `CCOC(=O)Cc1csc(SCc2cc(=O)oc3cc(O)ccc23)n1`: the TR-FRET ratio was 1620 (inactive). Consider `CCC1CO/C(=C(\C(=C(Cl)Cl)N2CCOCC2)[N+](=O)[O-])N1` (configuration not stated), for which the TR-FRET ratio is 1830 (inactive). `O=C(CC1C(=O)NCCN1Cc1ccc(-c2ccccc2)cc1)NCC1CCOCC1` (configuration not stated): the TR-FRET ratio was 1730 (inactive). For `O=C(Nc1ccncc1)c1cc(-c2ccccn2)nc2ccc(Br)cc12`, the TR-FRET ratio was 1860 (inactive). The result for `N#Cc1c(NC(=O)C2CC(Cl)=CCC2C(=O)O)sc2c1CCCCC2` (configuration not stated) reads 1990 (inactive); that for `CC1CCCCC1NC(=O)COC(=O)Cc1ccc(Br)cc1` (configuration not stated), 1500 (inactive). Under `O=C(Nc1nnc(-c2ccco2)o1)c1ccc(S(=O)(=O)N2CCOCC2)cc1` stands 1880 (inactive). The result for `C=CCn1c(=NC(=O)c2cccs2)sc2cc(NC(C)=O)ccc21` reads 2340 (active); that for `CC(C)CCN1C(=O)c2ccc(C(=O)Nc3cccc(S(N)(=O)=O)c3)cc2C1=O`, 1840 (inactive); that for `O=C(COC(=O)c1ccc(F)cc1)Nc1nc2ccc([N+](=O)[O-])cc2s1`, 1760 (inactive). Turning to `CC(C)n1c(=O)[nH]c2cc(C(=O)Nc3ccccc3)ccc21`, the TR-FRET ratio is 1850 (inactive). The result for `O=C(CCC1CCCN(Cc2ccc(O)c(Cl)c2)C1)NCc1ccccc1F` (configuration not stated) reads 1790 (inactive). `Cc1nc2ccc(NC(=S)N3CCC(C)CC3)cc2nc1C`: the TR-FRET ratio is 1940 (inactive). Under `COc1cc(/C=C/C(=O)OCC(=O)N2CCOCC2)ccc1OCC#N` stands 1960 (inactive); under `C=CCc1cccc2cc(C(=O)NC3CCCC3)c(=O)oc12`, 1900 (inactive).

As for `CCn1c(=O)cc(SCC(=O)NCCC2=CCCCC2)c2ccccc21`, the TR-FRET ratio was 2120 (inactive).

For the compound `CCOC(=O)CCCNC(=O)COC(=O)/C=C/c1ccc2c(c1)OCO2`, the TR-FRET ratio is 1620 (inactive).

For `O=C(O)Cc1sc(-c2ccc(C(=O)O)cc2)nc1-c1ccccc1`, the TR-FRET ratio was 1940 (inactive).

In the case of `O=[N+]([O-])c1cc(S(=O)(=O)N2CCCC2)ccc1NN=C1CCCC1`, the TR-FRET ratio is 1910 (inactive). Take `O=C(NNS(=O)(=O)c1ccc(F)cc1)c1cnccn1`: the TR-FRET ratio was 1930 (inactive). Regarding `CCN(CC)C(=O)Cn1cc(S(=O)(=O)CC(=O)NCc2ccc3c(c2)OCO3)c2ccccc21`, the TR-FRET ratio is 1870 (inactive). Under `CN1CCN(C(=O)N2c3ccccc3CCc3ccccc32)CC1` stands 1720 (inactive); under `O=C(CCC1CCCN(C(=O)Cc2ccc(F)cc2)C1)N1CCN(c2ccccn2)CC1` (configuration not stated), 1640 (inactive); under `C/C(=N/OC(=O)c1cccc(C(F)(F)F)c1)c1cnccn1`, 1580 (inactive). The result for `Cc1cccc(-c2nc3ccccc3c(=O)n2NC(=O)Cc2ccc(Cl)cc2)c1` reads 1630 (inactive); that for `O=C(CSc1cccc[n+]1[O-])NCCCc1ccccc1`, 1620 (inactive); that for `Cc1nc(N)c(Br)c(C)c1Br`, 1890 (inactive). The result for `CCN(CCCNC(=O)CSc1cc(=O)n(C)c2cc(Cl)ccc12)Cc1ccccc1` reads 3020 (active); that for `Cc1ccc(N2C(=O)C(CC(=O)Nc3cccc(F)c3)N(CCc3ccncc3)C2=O)cc1` (configuration not stated), 1810 (inactive). Regarding `OCC1(CCc2ccccc2)CCN(Cc2ccc3nsnc3c2)CC1`, the TR-FRET ratio was 2510 (active). Regarding `CCOC(=O)NC(=O)C(=CNc1cccc(OC)c1)C(=O)NC(=O)OCC`, the TR-FRET ratio is 1950 (inactive).

Turning to `Cc1nc(N2CCN(c3ccccn3)CC2)c2c(C)c(C(=O)Nc3ccc(F)cc3)sc2n1`, the TR-FRET ratio is 1920 (inactive). Turning to `CC(NC(=O)CCC(=O)N1CCN(S(=O)(=O)c2ccc(Cl)cc2)CC1)c1ccccc1` (configuration not stated), the TR-FRET ratio is 2170 (inactive). Under `O=C(OCC(=O)N1CCOCC1)c1ccc(N2CCOCC2)c([N+](=O)[O-])c1` stands 2030 (inactive).

Turning to `CC(=O)OC(COc1ccc(F)cc1)Cn1cnc2ccccc21` (configuration not stated), the TR-FRET ratio is 1950 (inactive). For `CCOC(=O)c1c(C)[nH]c(=S)c(C#N)c1-c1ccccc1`, the TR-FRET ratio was 1630 (inactive). As to `Cc1ccc2nc(-c3cccc(Br)c3)cc(C(=O)Nn3cnnc3)c2c1`, the TR-FRET ratio was 1660 (inactive). The result for `COc1cc(NC(=O)COC(=O)CSc2ccc3ccccc3c2)c(C)cc1[N+](=O)[O-]` reads 1730 (inactive). Under `O=C(O)Cc1sc(-c2ccccc2)nc1-c1cccs1` stands 2910 (active); under `COCCNC(=O)C(OC(=O)c1cccs1)c1ccc(F)cc1` (configuration not stated), 1860 (inactive); under `CCOC(=O)C1CCCN(C(=O)c2cccc(S(=O)(=O)N3CCOCC3)c2)C1` (configuration not stated), 1820 (inactive).

As to `CC1CC(C)(C)NC(=S)N1CCC(=O)N1CCN(Cc2ccccc2)CC1` (configuration not stated), the TR-FRET ratio is 1810 (inactive). As for `O=C(Nc1ccc(N2CCN(C(=O)c3cccs3)CC2)cc1)c1cccnc1Cl`, the TR-FRET ratio was 1580 (inactive).

Take `CNS(=O)(=O)c1ccc(N2CCCC2=O)c([N+](=O)[O-])c1`: the TR-FRET ratio was 1690 (inactive). As to `CC(=O)NC1=NN(C(C)=O)C(C)(c2ccc(C)cc2)S1` (configuration not stated), the TR-FRET ratio was 1950 (inactive). Turning to `CSc1nc2c(c(=O)[nH]1)C(c1cccc(Cl)c1Cl)CC(=O)N2` (configuration not stated), the TR-FRET ratio was 1770 (inactive). With `Cc1ccccc1-c1n[nH]c(=S)n1/N=C/c1ccc(-c2ccccc2Br)o1`, the TR-FRET ratio was 2950 (active). Under `CC(CC(=O)O)CC(=O)NNC(=O)c1cccc(Br)c1` (configuration not stated) stands 1850 (inactive); under `Cc1cc(C)nc(/N=C2\NC(=O)CC(C(=O)O)N2c2ccc(Cl)cc2Cl)n1` (configuration not stated), 1900 (inactive). Under `CCN(CCn1cccn1)C(=O)CC1C(=O)NCCN1Cc1cccc(OC)c1OC` (configuration not stated) stands 1620 (inactive). As to `CSc1ccc(CN2C(=O)NC3(CCCCCC3)C2=O)cc1`, the TR-FRET ratio was 1630 (inactive).

`COc1ccc(NC(=S)N2CCCC(CO)C2)c(OC)c1` (configuration not stated): the TR-FRET ratio was 1690 (inactive). For the compound `C/C(N)=C(/C#N)C(=O)COC(=O)C1CCN(C(=O)c2ccc(Cl)cc2)CC1`, the TR-FRET ratio is 1880 (inactive). The result for `CCOc1cnc(-c2c(-c3ccccc3Cl)noc2C)o1` reads 1830 (inactive); that for `O=C(O)Cc1ccc(-c2ccccc2)cc1`, 1790 (inactive); that for `Cc1ccc(-c2nc(-c3cccnc3)sc2CC(=O)Nc2ccc(C)c(Cl)c2)cc1`, 2930 (active). The result for `CN(C)C(=O)N1CCNCC1` reads 1920 (inactive).

On to `NC(=O)COC(=O)c1cc(S(=O)(=O)N2CCN(c3ccccc3)CC2)ccc1Cl`, for which the TR-FRET ratio was 1880 (inactive). Under `CCNc1ccc(C(=O)OCC(=O)N2c3ccccc3NC(=O)C2(C)C)cc1[N+](=O)[O-]` stands 1810 (inactive); under `CCCC(=O)OCC(=O)Nc1cc(Cl)ccc1[N+](=O)[O-]`, 1580 (inactive). Under `COc1cc(C(=O)OCc2ccc([N+](=O)[O-])cc2)cc(OC)c1OC` stands 1470 (inactive); under `O=S(=O)(c1ccc(-c2ccccc2)cc1)N1CCCC1`, 1580 (inactive). `Cc1ccc(C(=O)NC(=S)Nc2ccccc2C)cc1`: the TR-FRET ratio was 1630 (inactive). Under `CCOc1ccc(/C=N/NC(=O)C(C)Sc2ccccn2)cc1OCC` (configuration not stated) stands 1650 (inactive). The result for `CC(=O)N/N=C(\C)c1ccc(Br)cc1Br` reads 1740 (inactive); that for `O=C(NCc1ccccn1)c1cc(Br)ccc1Cl`, 1780 (inactive); that for `Cc1ccccc1CN(c1ccc(C(=O)NCC2CCCO2)cc1)S(C)(=O)=O` (configuration not stated), 1760 (inactive).

In the case of `Cc1nc2ccccc2n1CC(=O)N/N=C/c1cccnc1`, the TR-FRET ratio was 1750 (inactive).

In the case of `Fc1ccc(COc2cccc(-c3n[nH]c(=S)o3)c2)cc1`, the TR-FRET ratio was 3340 (active). Take `CCOc1cc(CNn2c(C)nnc2SCC(=O)NC(C)(C)C)ccc1OCC(=O)NC(C)(C)C`: the TR-FRET ratio is 1840 (inactive).

For the compound `S=c1[nH]nc(COc2ccccc2)n1-c1ccccc1`, the TR-FRET ratio was 1980 (inactive). The result for `Cc1ccc(CN2CCN(/N=C/c3cccnc3)CC2)c(C)c1` reads 1720 (inactive); that for `CN(C)c1ccc(N/C=C/C(=O)C(F)(F)F)cc1`, 2320 (active).
